# Of roughly 7,900 targets only a part is listed; those with a hit were picked by preference. About 0.6% of all pairs of compound and target were hits. Values without a mark were called inactive.
# Key:
# Experiment in all cases: log2 fold change, soluble protein after heating vs DMSO (PISA); higher = thermal stabilisation; K562 cells, 10 uM, 30 min; active = over 0.2 and 3.5 SD of the protein, either way, in both replicates (recomputed)
# bafetinib = compound: Cc1ccc(NC(=O)c2ccc(CN3CC[C@H](N(C)C)C3)c(C(F)(F)F)c2)cc1Nc1nccc(-c2cncnc2)n1 [bafetinib]
# Outline: (§1)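 Thermal stability values are relative to control samples and come from duplicates. They are expressed as log2 fold changes. For measurement, K562 cells (2×10^6 cells/mL) received 10 μM compound for 30 min, and aliquots were heated for 3 min over 48°C-58°C, pooled, and extracted at 4°C in PBS with 0.5% NP-40. Soluble protein, the supernatant after 21,000xg for 90 min, was quantified by TMTpro 16plex LC-MS/MS with equalised channel sums.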
# nilotinib = compound: Cc1cn(-c2cc(NC(=O)c3ccc(C)c(Nc4nccc(-c5cccnc5)n4)c3)cc(C(F)(F)F)c2)cn1 [nilotinib]
# Outline: as §1
# [1] = compound: Cc1nc(Nc2n[nH]c3c2CN(C(=O)N[C@H](CN(C)C)c2ccccc2)C3(C)C)c2sccc2n1
# Outline: as §1
# dasatinib = compound: Cc1nc(Nc2ncc(C(=O)Nc3c(C)cccc3Cl)s2)cc(N2CCN(CCO)CC2)n1 [dasatinib]
# Outline: as §1
# [2] = compound: Cc1ncc(-c2ccnc(Nc3ccc(S(C)(=O)=O)cc3)n2)n1C(C)C
# Outline: as §1
# [3] = compound: Cn1cc(-c2ccc3c(c2)CCN3C(=O)Cc2cccc(C(F)(F)F)c2)c2c(N)ncnc21
# Outline: as §1
# [4] = compound: Cn1cc(-c2ccc3nnc(C(F)(F)c4ccc5ncccc5c4)n3n2)cn1
# Outline: as §1
# tipifarnib = compound: Cn1cncc1[C@@](N)(c1ccc(Cl)cc1)c1ccc2c(c1)c(-c1cccc(Cl)c1)cc(=O)n2C [tipifarnib]
# Outline: as §1
# mubritinib = compound: FC(F)(F)c1ccc(/C=C/c2nc(COc3ccc(CCCCn4ccnn4)cc3)co2)cc1 [mubritinib]
# Outline: as §1
# [5] = compound: NC(=O)Nc1cc(-c2cccc(F)c2)sc1C(=O)N[C@H]1CCCNC1
# Outline: as §1
# [6] = compound: NC(=O)c1cnc(N[C@@H]2CCCC[C@@H]2N)nc1Nc1cccc(-n2nccn2)c1
# Outline: as §1
# [7] = compound: NC1(c2ccc(-c3nc4ccn5c(=O)[nH]nc5c4cc3-c3ccccc3)cc2)CCC1
# Outline: as §1
# [8] = compound: NCC(=O)Nc1ccc(-n2nc(C(F)(F)F)cc2-c2ccc3c(ccc4ccccc43)c2)cc1
# Outline: as §1
# entinostat = compound: Nc1ccccc1NC(=O)c1ccc(CNC(=O)OCc2cccnc2)cc1 [entinostat]
# Outline: as §1
# citarinostat = compound: O=C(CCCCCCNC(=O)c1cnc(N(c2ccccc2)c2ccccc2Cl)nc1)NO [citarinostat]
# Outline: as §1
# silmitasertib = compound: O=C(O)c1ccc2c(c1)nc(Nc1cccc(Cl)c1)c1ccncc12 [silmitasertib]
# Outline: as §1
# [9] = compound: O=C1NC(=O)C(c2cnc3ccccn23)=C1c1cn2c3c(cc(F)cc13)CN(C(=O)N1CCCCC1)CC2
# Outline: as §1
# [10] = compound: c1cc(OCCN2CCCCC2)cc(-c2n[nH]c3ccc(-c4nnc[nH]4)cc23)c1
# Outline: as §1
# [11] = compound: Cc1cccc(CC(=O)N2CCc3c2ccc(-c2cn(C)c4ncnc(N)c24)c3F)n1
# Outline: as §1
# vorinostat = compound: O=C(CCCCCCC(=O)Nc1ccccc1)NO [vorinostat]
# Outline: as §1
# Sequence of UniProt Q9UER7 (Q9UER7 whole entry, looked up): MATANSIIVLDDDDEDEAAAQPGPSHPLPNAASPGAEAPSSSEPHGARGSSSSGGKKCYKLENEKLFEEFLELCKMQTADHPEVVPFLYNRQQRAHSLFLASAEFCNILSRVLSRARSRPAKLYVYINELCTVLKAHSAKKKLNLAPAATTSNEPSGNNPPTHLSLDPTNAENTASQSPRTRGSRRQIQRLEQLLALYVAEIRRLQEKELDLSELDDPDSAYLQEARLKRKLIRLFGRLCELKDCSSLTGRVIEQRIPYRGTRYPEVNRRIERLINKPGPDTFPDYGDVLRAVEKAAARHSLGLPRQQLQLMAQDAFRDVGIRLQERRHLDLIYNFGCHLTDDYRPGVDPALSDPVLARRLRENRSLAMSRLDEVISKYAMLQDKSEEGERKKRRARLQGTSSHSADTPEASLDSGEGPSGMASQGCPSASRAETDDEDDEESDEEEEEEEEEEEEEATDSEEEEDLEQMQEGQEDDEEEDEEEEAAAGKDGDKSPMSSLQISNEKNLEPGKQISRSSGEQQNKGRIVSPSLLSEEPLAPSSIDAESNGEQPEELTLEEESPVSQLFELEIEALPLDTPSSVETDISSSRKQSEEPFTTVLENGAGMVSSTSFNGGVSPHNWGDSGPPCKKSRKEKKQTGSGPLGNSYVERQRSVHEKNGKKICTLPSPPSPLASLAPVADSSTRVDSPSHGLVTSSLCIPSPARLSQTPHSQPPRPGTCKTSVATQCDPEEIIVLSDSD
# Sequence of UniProt Q16531 (Q16531 whole entry, looked up): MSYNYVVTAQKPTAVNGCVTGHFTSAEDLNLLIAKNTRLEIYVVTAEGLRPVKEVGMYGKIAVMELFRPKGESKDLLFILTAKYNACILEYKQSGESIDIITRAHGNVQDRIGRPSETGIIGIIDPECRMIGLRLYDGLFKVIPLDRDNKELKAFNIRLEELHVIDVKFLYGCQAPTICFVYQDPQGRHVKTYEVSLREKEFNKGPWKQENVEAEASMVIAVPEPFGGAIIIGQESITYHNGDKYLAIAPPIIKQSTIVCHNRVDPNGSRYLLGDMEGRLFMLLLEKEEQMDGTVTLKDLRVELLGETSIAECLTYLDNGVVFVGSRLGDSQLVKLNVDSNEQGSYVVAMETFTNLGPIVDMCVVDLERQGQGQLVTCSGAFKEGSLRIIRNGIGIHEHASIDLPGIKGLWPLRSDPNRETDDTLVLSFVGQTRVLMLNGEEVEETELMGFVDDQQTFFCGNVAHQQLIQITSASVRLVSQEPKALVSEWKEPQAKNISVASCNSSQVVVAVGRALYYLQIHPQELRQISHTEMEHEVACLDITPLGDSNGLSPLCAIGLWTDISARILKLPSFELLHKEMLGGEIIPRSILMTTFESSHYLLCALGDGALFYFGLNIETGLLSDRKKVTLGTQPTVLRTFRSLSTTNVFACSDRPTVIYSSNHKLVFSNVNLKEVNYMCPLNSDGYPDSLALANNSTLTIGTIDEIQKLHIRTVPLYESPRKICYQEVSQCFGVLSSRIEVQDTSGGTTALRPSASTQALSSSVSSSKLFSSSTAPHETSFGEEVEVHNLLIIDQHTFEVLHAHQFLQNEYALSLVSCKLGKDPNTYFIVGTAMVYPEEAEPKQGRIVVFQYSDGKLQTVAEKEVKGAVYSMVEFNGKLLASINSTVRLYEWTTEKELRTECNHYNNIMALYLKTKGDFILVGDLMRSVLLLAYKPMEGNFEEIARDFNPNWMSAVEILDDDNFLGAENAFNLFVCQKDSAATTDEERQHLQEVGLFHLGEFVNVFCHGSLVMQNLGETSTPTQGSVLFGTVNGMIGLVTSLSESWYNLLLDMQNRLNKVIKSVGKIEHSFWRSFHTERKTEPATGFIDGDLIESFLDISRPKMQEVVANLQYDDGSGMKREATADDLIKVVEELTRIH
# Sequence of UniProt Q01780 (Q01780 whole entry, looked up): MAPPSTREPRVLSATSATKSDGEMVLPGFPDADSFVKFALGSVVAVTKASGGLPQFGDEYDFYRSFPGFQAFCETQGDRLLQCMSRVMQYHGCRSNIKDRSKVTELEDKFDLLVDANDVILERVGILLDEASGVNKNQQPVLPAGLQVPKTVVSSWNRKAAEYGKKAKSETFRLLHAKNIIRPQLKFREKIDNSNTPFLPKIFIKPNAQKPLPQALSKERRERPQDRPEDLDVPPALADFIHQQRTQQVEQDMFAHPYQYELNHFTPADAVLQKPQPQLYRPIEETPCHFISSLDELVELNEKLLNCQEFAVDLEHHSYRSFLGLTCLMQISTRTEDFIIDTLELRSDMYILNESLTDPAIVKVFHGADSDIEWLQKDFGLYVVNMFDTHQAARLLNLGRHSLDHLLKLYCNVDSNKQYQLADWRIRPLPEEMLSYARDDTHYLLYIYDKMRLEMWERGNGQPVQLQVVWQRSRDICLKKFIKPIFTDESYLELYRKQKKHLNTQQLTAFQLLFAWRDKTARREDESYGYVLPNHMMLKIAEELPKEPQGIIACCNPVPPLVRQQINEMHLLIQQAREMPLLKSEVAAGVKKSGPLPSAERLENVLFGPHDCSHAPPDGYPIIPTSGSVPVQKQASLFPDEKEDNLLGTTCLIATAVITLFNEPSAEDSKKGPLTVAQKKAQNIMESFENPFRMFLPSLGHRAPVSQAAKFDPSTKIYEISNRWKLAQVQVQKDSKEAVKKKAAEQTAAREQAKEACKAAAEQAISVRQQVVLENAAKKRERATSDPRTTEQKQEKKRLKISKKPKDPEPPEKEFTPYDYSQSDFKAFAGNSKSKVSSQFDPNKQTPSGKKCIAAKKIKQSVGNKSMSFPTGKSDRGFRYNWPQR
# Sequence of UniProt Q9BSJ8 (Q9BSJ8 whole entry, looked up): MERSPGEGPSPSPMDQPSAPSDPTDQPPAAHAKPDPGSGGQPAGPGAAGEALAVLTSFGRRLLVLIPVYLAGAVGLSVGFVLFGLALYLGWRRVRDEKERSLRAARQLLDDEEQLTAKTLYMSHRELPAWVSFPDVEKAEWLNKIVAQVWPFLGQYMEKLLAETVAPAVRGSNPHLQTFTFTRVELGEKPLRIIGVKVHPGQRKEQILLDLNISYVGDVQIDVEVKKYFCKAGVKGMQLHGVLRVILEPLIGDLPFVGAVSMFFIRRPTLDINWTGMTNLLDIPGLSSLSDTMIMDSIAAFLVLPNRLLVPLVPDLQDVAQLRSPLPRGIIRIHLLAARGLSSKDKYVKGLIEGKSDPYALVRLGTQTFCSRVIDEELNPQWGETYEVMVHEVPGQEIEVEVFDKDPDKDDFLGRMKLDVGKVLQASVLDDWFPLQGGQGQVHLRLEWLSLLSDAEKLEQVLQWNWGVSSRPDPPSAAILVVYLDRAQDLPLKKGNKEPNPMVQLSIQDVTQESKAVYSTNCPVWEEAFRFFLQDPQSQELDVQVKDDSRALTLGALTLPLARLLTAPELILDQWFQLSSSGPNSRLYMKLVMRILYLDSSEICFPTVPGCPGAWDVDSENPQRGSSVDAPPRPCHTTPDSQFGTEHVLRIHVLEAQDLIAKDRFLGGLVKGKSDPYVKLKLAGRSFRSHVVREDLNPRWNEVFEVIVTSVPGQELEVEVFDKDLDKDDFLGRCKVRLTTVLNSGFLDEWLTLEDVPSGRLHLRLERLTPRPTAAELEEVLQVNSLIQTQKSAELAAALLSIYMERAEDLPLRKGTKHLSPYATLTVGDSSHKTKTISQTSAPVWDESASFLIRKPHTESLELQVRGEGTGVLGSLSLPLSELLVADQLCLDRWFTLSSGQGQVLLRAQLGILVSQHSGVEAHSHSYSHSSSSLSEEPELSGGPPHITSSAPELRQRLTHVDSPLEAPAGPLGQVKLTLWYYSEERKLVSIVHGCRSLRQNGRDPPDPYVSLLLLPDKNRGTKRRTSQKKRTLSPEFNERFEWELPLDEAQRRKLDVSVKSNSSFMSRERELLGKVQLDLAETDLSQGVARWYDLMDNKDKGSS
# Sequence of UniProt Q99615 (Q99615 whole entry, looked up): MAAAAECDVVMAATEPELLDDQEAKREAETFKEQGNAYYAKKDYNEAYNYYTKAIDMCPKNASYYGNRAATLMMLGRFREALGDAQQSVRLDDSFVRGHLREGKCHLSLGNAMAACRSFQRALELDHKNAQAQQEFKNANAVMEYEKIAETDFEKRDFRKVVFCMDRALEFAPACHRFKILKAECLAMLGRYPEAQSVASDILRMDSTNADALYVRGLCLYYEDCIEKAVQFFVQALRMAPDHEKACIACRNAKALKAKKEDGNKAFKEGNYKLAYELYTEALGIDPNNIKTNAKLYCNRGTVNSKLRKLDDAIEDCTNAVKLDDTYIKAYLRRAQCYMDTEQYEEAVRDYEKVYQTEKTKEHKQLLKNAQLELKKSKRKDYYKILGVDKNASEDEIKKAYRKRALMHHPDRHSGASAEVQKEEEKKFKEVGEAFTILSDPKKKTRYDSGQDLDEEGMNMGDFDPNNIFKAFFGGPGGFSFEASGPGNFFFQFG
# Sequence of UniProt Q9BPY3 (Q9BPY3 whole entry, looked up): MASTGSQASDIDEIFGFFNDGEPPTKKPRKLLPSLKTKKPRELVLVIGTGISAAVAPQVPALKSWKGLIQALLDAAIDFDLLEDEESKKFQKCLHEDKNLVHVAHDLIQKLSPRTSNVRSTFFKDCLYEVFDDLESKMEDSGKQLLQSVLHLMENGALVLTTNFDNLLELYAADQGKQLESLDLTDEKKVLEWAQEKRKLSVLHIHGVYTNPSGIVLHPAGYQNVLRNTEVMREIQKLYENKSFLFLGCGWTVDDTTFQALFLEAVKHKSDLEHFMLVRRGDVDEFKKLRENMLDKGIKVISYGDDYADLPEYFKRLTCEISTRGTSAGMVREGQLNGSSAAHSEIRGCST
# Sequence of UniProt O60573 (O60573 whole entry, looked up): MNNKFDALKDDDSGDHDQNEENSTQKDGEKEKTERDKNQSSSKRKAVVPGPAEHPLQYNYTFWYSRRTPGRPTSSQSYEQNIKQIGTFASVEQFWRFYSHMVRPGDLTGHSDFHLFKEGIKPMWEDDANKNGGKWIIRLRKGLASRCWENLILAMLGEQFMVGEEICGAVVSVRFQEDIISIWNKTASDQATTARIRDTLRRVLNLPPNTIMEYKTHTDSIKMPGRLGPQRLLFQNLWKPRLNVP
Target,log2 fold change (bafetinib),log2 fold change (nilotinib),log2 fold change [1],log2 fold change (dasatinib),log2 fold change [2],log2 fold change [3],log2 fold change [4],log2 fold change (tipifarnib),log2 fold change (mubritinib),log2 fold change [5],log2 fold change [6],log2 fold change [7],log2 fold change [8],log2 fold change (entinostat),log2 fold change (citarinostat),log2 fold change (silmitasertib),log2 fold change [9],log2 fold change [10],log2 fold change [11],log2 fold change (vorinostat)
EIF4E2 (UniProt O60573),-0.055,-0.094,-0.052,-0.232,-0.004,0.082,-0.059,-0.127,0.035,0.054,-0.015,0.085,-0.048,0.075,0.245,0.019,0.003,0.079,,
DEGS1 (UniProt O15121),-0.032,0.04,-0.021,-0.1,-0.031,-0.07,,-0.026,0.087,-0.101,0.249,0.086,-0.169,-0.006,0.109,-0.053,-0.003,-0.063,-0.029,0.077
DDB1 isoform 2 (UniProt Q16531),-0.286,,,,,,,,,-0.295,,,,-0.237,-0.203,,-0.09,-0.12,-0.094,-0.032
DNAH10 (UniProt Q8IVF4),0.062,-0.092,0.037,0.093,0.043,0.102,,,0.154,0.057,,-0.045,0.026,-0.041,0.242,-0.101,-0.102,0.172,-0.052,0.083
CYB561A3 isoform 2 (UniProt Q8NBI2),0.03,0.012,0.065,0.034,-0.029,0.004,-0.044,-0.087,-0.015,-0.019,-0.075,-0.066,,-0.004,-0.081,0.04,,0.035,-0.223,-0.254
ESYT1 isoform 2 (UniProt Q9BSJ8),0.112,-0.088,-0.208,-0.147,0.022,-0.059,-0.06,0.007,-0.092,0.062,0.004,-0.004,-0.044,0.086,0.033,0.041,0.187,-0.048,0.137,0.122
FAM241A (UniProt Q8N8J7),-0.143,-0.027,0.029,0.02,-0.095,0.046,0.049,0.008,0.028,0.661 (active),-0.033,-0.032,-0.004,0.424 (active),-0.09,0.045,,-0.058,-0.056,-0.005
DNAJC7 (UniProt Q99615),-0.047,-0.107,-0.048,-0.136,0.024,0.068,0.058,-0.012,0.037,-0.067,-0.029,-0.204,-0.071,0.05,0.071,0.001,-0.03,-0.001,0.031,0.043
DAXX (UniProt Q9UER7),-0.119,0.055,-0.106,-0.034,0,0.061,-0.016,0.034,,0.093,-0.103,,-0.08,-0.099,0.075,,,-0.076,-0.089,0.034
DSN1 (UniProt Q9H410),0.063,0.082,-0.217,-0.242,0.104,0.041,0.059,0.027,-0.03,-0.026,-0.057,-0.166,-0.037,0.076,0.021,0.025,-0.032,-0.081,,
FAM118B (UniProt Q9BPY3),-0.083,-0.114,-0.106,,0.022,0.014,0.02,-0.083,0.015,-0.034,-0.118,-0.381 (active),-0.027,0.047,0.052,-0.082,-0.13,-0.078,0.028,0.064
EXOSC10 (UniProt Q01780),-0.63 (active),,,0.017,,0.152,0.251,0.195,0.046,-0.49,-0.054,0.014,-0.189,-0.339,-0.125,0.041,-0.044,0.01,0,0.039
EEF1A1 (UniProt P68104),-0.114,0.042,-0.113,-0.116,0.001,0.044,-0.063,-0.057,-0.033,-0.046,0.084,0.091,0.191,-0.017,-0.04,-0.11,0.023,0.07,,
CTSV (UniProt O60911),-0.696 (active),0.036,0.142,0.061,-0.056,0.016,-0.002,0.026,-0.009,0,-0.066,-0.296,-0.052,-0.063,-0.008,0.027,-0.105,0.165,-0.24,-0.029
FAM160A2 isoform 2 (UniProt Q8N612),-0.208,-0.085,0.192,-0.186,-0.101,-0.083,0.046,,0.093,,,0.158,-0.26,,-0.154,0.057,0.026,0.068,-0.145,-0.009
EIF4G3 isoform 3 (UniProt O43432),-0.01,-0.043,-0.12,-0.006,0.052,-0.073,0.056,0.083,-0.005,0.012,-0.092,-0.062,-0.016,0.01,-0.114,0.146,,-0.515 (active),,
DDX5 (UniProt P17844),0.272,0.166,-0.092,-0.19,0.076,0.029,0.046,-0.155,0.326,-0.139,-0.032,-0.21,-0.135,0.067,0.072,-0.088,-0.158,-0.039,0.018,0.073
CTSC (UniProt P53634),-0.452 (active),-0.008,0,0.046,-0.033,0.041,0.004,-0.039,0.056,0.019,-0.015,-0.11,0.086,-0.053,0.015,-0.053,-0.057,0.063,-0.004,-0.016

# From the supplement of paper PMC10849652
